Anthrax LF prot = blocks Bacillus anthracis lethal factor protease; hit rate 0.12% among 360,000; inhibition, % at 10 µM; P15917; multiplex microsphere protease cleavage assay, LF; note: plate controls were buffer without enzyme for full effect and enzyme alone for no effect
Target sequence (P15917 whole entry, looked up): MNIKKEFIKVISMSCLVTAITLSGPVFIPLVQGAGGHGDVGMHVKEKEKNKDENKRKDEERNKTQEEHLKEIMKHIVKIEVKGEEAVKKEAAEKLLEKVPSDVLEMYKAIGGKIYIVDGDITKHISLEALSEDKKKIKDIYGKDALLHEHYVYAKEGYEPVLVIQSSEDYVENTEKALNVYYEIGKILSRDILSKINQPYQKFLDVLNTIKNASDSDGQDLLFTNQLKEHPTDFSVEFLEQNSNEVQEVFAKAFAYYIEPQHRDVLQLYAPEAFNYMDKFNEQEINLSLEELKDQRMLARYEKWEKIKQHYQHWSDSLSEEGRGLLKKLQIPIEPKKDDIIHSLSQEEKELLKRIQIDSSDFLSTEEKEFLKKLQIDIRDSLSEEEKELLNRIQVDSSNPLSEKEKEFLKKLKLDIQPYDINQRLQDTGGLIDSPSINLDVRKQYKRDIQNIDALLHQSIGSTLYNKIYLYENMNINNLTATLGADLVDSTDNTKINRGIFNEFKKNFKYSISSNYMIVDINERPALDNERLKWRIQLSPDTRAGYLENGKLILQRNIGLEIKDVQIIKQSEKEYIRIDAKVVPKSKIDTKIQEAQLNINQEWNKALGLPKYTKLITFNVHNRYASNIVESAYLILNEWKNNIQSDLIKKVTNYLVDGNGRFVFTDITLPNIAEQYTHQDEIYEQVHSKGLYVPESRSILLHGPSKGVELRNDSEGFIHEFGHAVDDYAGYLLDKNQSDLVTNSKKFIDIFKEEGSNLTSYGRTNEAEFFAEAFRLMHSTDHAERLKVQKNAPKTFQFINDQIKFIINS
BoNT F protease = BoNT F light chain protease inhibition; AID 588497; hit rate 0.22% among 360,000; inhibition, % at 10 µM; Multiplex microsphere protease cleavage assay, flow cytometry; in the data active = inhibition above about 35%, passing the limit was not always enough; inconclusive = no clear call, values can overlap the other calls; note: plate controls were buffer without enzyme for full effect and enzyme alone for no effect
BoNT-A LC inh2 = blocks Botulinum neurotoxin A light chain protease. multiplex microsphere protease substrate cleavage, flow cytometry. inhibition, % at 10 µM. hit rate 0.17% among 360,000. AID 588499; note: plate controls were buffer without enzyme for full effect and enzyme alone for no effect
TcdB inh = inhibitors of Clostridioides difficile toxin B glycohydrolase. inhibition, % at 9.99 µM. TcdB glycohydrolase enzymatic assay, plate reader. hit rate 0.24% among 350,000. P18177. AID 652162; in the data active = inhibition above about 10%
Autofluor counter = flagged as autofluorescent in microsphere protease counterscreen | compound autofluorescence counterscreen, microsphere flow cytometry; stronger effect = higher value | fluorescence intensity (test concentration not listed) | hit rate 3.1% among 360,000; in the data active = fluorescence intensity above about 16000; inconclusive = no clear call, values can overlap the other calls
* hit, by the source's call; ? = inconclusive; . = no result shown. Many of the other results were omitted from the sample, so hits are more common in it than they were. Cut-off read from the data, not from the text of the source, unless noted: active = inhibition above about 30%; inconclusive = no clear call, values can overlap the other calls; inactive = below that.

SMILES	Anthrax LF prot	BoNT F protease	BoNT-A LC inh2	TcdB inh	Autofluor counter
Cc1nc2sc(C(c3ccc(Cl)cc3)N3CC(C)OC(C)C3)c(O)n2n1 (stereo unspecified)	1	36*	2	.	3430
COc1ccc(Nc2ncnc3sc(-c4ccccc4)cc23)cc1	3	-2	?	.	19970*
O=C(NCCN1CCN(C(=O)c2cccs2)CC1)C(=O)Nc1ccc(Br)cc1	-4	0	0	.	3230
COc1ccc(CN2CCN(C(=O)c3cc(OC)c(OC)c(OC)c3)CC2)cc1OC	-4	6	?	0	22314*
C[C@H](CO)N1C[C@H](C)[C@@H](CN(C)Cc2ccccc2)Oc2ncc(C3=CCCC3)cc2C1=O	.	.	.	1	.
O=C1CCC2c3ccc4ccccc4c3CCN12 (stereo unspecified)	3	-4	-2	.	20473*
CCN(CC)S(=O)(=O)c1ccc(-c2nnc(SCC(C)=O)o2)cc1	1	-5	-1	.	16485*
CCOc1ccccc1-n1c(SCC(N)=O)nnc1-c1ccccc1	1	-4	?	.	16659*
O=C(CCl)Nc1cccc(-c2cnc3ccccc3n2)c1	1	12	0	.	3383
COc1ccc(NC(=O)Nc2cccc3c2O[C@@H](CN(C)S(=O)(=O)c2ccccc2)[C@H](C)CN([C@@H](C)CO)C3=O)cc1	.	.	.	0	.
Nc1cc(N2CCCCC2)c(Cl)cc1[N+](=O)[O-]	-12	6	?	.	21335*
FC(F)(F)c1cc(C(F)(F)F)c2ccc(Oc3ccccc3)nc2n1	0	-2	1	.	15838
COc1ccccc1OCC(=O)Nc1ccccn1	1	2	1	.	22764*
COc1ccc(CCNC(=O)c2ccc(Cl)c(S(=O)(=O)N(C)c3ccccc3)c2)cc1	0	-2	-1	.	9294
COCc1cc(C)nc(N2CCN(Cc3ccccc3)CC2)c1C#N	-1	18	1	.	4486
O=C(Cc1ccccn1)N[C@@H]1CC[C@@H](CC(=O)N2CCCCC2)O[C@@H]1CO	.	.	.	-2	.
CCC(CO)NCc1ccc(OC2CCCC2)cc1 (stereo unspecified)	-1	-10	-3	.	23277*
O=C(OCc1ccc(Cl)cc1)c1cccnc1Cl	0	-5	-1	0	4840
CCCCn1c(SCC(N)=O)nc2c(sc3ccccc32)c1=O	1	-7	0	.	4154
CCSc1nc(C(F)(F)F)cc(=O)n1-c1ccccc1	1	0	?	.	20108*
C[C@@H]1CN([C@H](C)CO)C(=O)c2cc(NS(C)(=O)=O)ccc2O[C@@H]1CN(C)Cc1ccc(-c2ccccc2)cc1	.	.	.	0	.
CCCn1c(SCC(=O)Nc2nnc(CC)s2)nnc1-c1ccco1	7	?	1	.	4191
O=Cc1ccc(Sc2nnc(-c3ccccc3)o2)c([N+](=O)[O-])c1	-7	4	?	.	19318*
C[C@@H]1CN([C@@H](C)CO)C(=O)c2cc(NC(=O)Nc3ccccc3)ccc2O[C@H]1CN(C)S(=O)(=O)c1ccc(Cl)cc1	.	.	.	0	.
CCOc1ccc(C(=O)NCCc2cnc[nH]2)cc1	8	50*	1	1	3918
SMILES	Anthrax LF prot	BoNT F protease	BoNT-A LC inh2	TcdB inh	Autofluor counter
COC(=O)C1=C(C)NC(=O)CC1c1ccc(F)c(Br)c1 (stereo unspecified)	-1	1	?	1	23452*
COc1ccc(/C=C2\C(=O)NCC(=O)N2C)cc1	34*	88*	5	1	6212
O=C(CSC1=NCCS1)Nc1ccc(S(=O)(=O)N2CCCCCC2)cc1	-1	1	1	.	23340*
COC(=O)c1cc(OC)c(OC)cc1NC(=O)c1cccc(OC)c1OC	6	-4	1	1	4510
Cc1ccc(C(C#N)N2CCOCC2)cc1 (stereo unspecified)	1	2	1	.	22170*
CCC1Oc2ccc(C)cc2N(CC(=O)NCc2cccc(OC)c2)C1=O (stereo unspecified)	-1	-8	-4	.	17853*
CCc1ccc(NC(=O)CSc2nnc(-c3ccccn3)n2C)cc1	-3	2	1	1	19708*
Cc1ccccc1Nc1nc(N)nc(COC(=O)CCS(=O)(=O)c2ccccc2)n1	-2	-5	-1	.	24248*
Cc1ccc(-c2ccc3c(c2)O[C@H](CN(C)C(=O)C2CC2)[C@H](C)CN([C@H](C)CO)S3(=O)=O)cc1	.	.	.	0	.
O=C(NC1CCC1)[C@@H]1[C@@H](CO)[C@@H]2Cn3c(ccc(-c4ccncc4)c3=O)[C@@H]2N1CC1CC1	.	.	.	-10	.
O=C(C[C@H]1C[C@H]2c3cc(NC(=O)Cc4ccncc4)ccc3O[C@H]2[C@@H](CO)O1)NCc1cc(F)ccc1F	.	.	.	0	.
CCOc1ccc2nc(N3CCCCCC3)sc2c1	-4	-4	0	2	16527*
O=C(COC(=O)c1ccc(O)cc1)Nc1ccc(S(=O)(=O)N2CCCC2)cc1	1	0	1	2	2662
Cc1cccc(N2CCN(C(=O)CCNC(=O)Cn3ccc4ccccc4c3=O)CC2)c1C	-19	10	?	.	19164*
Cc1noc(C)c1S(=O)(=O)N(C)C[C@H]1OCCCC[C@@H](C)Oc2ccc(NS(=O)(=O)c3ccc(Cl)cc3)cc2C(=O)N([C@@H](C)CO)C[C@@H]1C	.	.	.	0	.
CCN(CC)C(=O)C1CC(c2ccc(OC)cc2)=NO1 (stereo unspecified)	0	-1	-1	.	20968*
CC(=O)Nc1cccc(NC(=O)CSc2nnc(Cc3cccn3C)n2-c2ccc(F)cc2)c1	-8	2	2	1	21922*
c1ccc(-c2nnc(OCC3CCCO3)c3ccccc23)cc1 (stereo unspecified)	-6	-4	0	11*	3497
CC1(C)Cc2c(C#N)c(NCc3ccco3)nc(-c3ccco3)c2CO1	-4	-11	0	.	2161
Cc1c(C(=O)N2CCN(S(C)(=O)=O)CC2)oc2ccccc12	1	0	0	.	20670*
O=C(CNS(=O)(=O)c1ccccc1)N/N=C\c1ccc(Cl)cc1	0	-1	0	.	2001
OC(COc1cccc2ccccc12)CN1CCN(c2cccc(Cl)c2)CC1 (stereo unspecified)	0	-11	-1	0	3593
O=C(N[C@@H]1CC[C@H](CCn2cc(C3(O)CCCC3)nn2)O[C@@H]1CO)C1CCOCC1	.	.	.	0	.
CCN(CC)CCn1c(=N)n(CCOc2ccccc2)c2ccccc21	-12	-10	?	0	25371*
O=C(C[C@@H]1CC[C@@H]2[C@H](COC[C@H](O)CN2S(=O)(=O)c2ccc(F)cc2)O1)N1CCc2ccccc2C1	.	.	.	-1	.
O=C(Nc1c(Cl)cc(Cl)cc1C(=O)NCCN1CCOCC1)c1ccc(Cl)cc1Cl	0	-1	0	.	16191*
CCOc1ccc(NC(=O)CSc2nc3ccccc3c(=O)n2CCCC(=O)NCC2CCCO2)cc1 (stereo unspecified)	-5	-9	-1	1	4218

High-throughput results (PubChem)
